Results on eleven compounds are retold here after PubChem BioAssay (NCATS).

Results filed as inconclusive are left out. Active and inactive are the calls of the source. Unless noted, calls come from the whole dose curve; as a rule, active = well fitted curve in the direction sought with a large enough effect; inconclusive = small, poorly fitted or top-dose-only effect, or another doubt; inactive = no such curve, though single readings can be large; an effect the other way counts as inactive or inconclusive.

The target of assay [1] is Cytochrome P450 2D6 (Homo sapiens) (UniProt P10635). Kind of assay: Cytochrome P450 family 2 subfamily D member 6 (CYP2D6) small molecule antagonists: luciferase biochemical (cell-free) qHTS assay (AID 1645840; active = well fitted curve in the direction sought with a large enough effect in the repeat runs; an effect the other way counts as inactive or inconclusive; note: nearly all actives have a fitted effect of over 55% in size; note: potency is the fitted concentration of half-maximal effect). The method, boiled down:
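P450-Glo CYP2D6 system: proluciferin substrate converted by enzyme to luciferin, read by luminescence proportional to activity. Enzyme-substrate mix with compound 10 min at room temperature, then NADPH regeneration 1 h before detection reagent.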
For orientation: Quantitative high-throughput screening tests each substance at several concentrations.

Assay [2] concerns the target Cytochrome P450 2C9 (Homo sapiens) (UniProt P11712). Kind of assay: Cytochrome P450 family 2 subfamily C member 9 (CYP2C9) small molecule antagonists: luciferase biochemical (cell-free) qHTS assay (AID 1645842; active = well fitted curve in the direction sought with a large enough effect in the repeat runs; an effect the other way counts as inactive or inconclusive; note: potency is the fitted concentration of half-maximal effect; nearly all actives have a fitted effect of over 55% in size). The method, boiled down: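 P450-Glo CYP2C9 system: proluciferin substrate with enzyme in mix containing 0.4% BSA, 10 min at room temperature, then NADPH regeneration solution added and incubated 1 h at 37C. Detection reagent stopped reaction; luminescence read after 20 min as RLU.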

In a further assay the test system is CRL-7250. Kind of assay: Cytotoxic Profiling of Annotated Libraries Using Quantitative High-Throughput Screening (AID 1296008). For max response: % is set by controls: 0 for no effect and ±100 for the full control effect. Note: nearly all actives have a fitted effect of over 60% in size. Note: potency is the fitted concentration of half-maximal effect. As to conditions: Five cell lines viability, CellTiter-Glo ATP luminescence, 48-72 h; max response: stronger effect = lower value. The method, boiled down: (§1)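 Cytotoxicity was measured as CellTiter-Glo ATP luminescence, read after 10 min at room temperature. Compound treatment of the cells lasted 48 or 72 hr at 37 degrees Celsius in a qHTS format.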
In general terms: ATP-based viability assays read luminescence as a measure of living cells.

Assay [3] relates to HaCat. The description is as above. As to conditions: Five cell lines viability, CellTiter-Glo ATP luminescence, 48-72 h; max response: stronger effect = lower value. The method, boiled down:
as §1

For the next assay, the system named is PA-1. As to the kind of experiment: Primary qHTS to identify gynecologic anti-cancer compounds using libraries of approved drugs and bioactive compounds (AID 1345084). Note: % is set by controls: 0 for no effect and ±100 for the full control effect; nearly all actives have a fitted effect of over 55% in size. Conditions: Gynecologic cancer cell panel viability, ATPlite luminescence, 48 h; series mostly up to 57.5 µM. The method, boiled down:
(§2)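 Cell viability after 48 h drug treatment, ATPlite luminescence readout; five doses.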

A further assay concerns SKOV3. Described as above. As to conditions: Gynecologic cancer cell panel viability, ATPlite luminescence, 48 h; series mostly up to 57.5 µM. The method, boiled down: as §2
Assay [4] in a line: P-glycoprotein substrates identified in KB-8-5-11 adenocarcinoma cell line, qHTS therapeutic library screen (AID 1346987). Note: % is set by controls: 0 for no effect and ±100 for the full control effect; nearly all actives have a fitted effect of over 65% in size. The method, boiled down: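 Luminescence from CellTiter-Glo, read 5 min after addition, quantified survival of KB-8-5-11 (P-gp-overexpressing) cells exposed to compounds for 72 h. AC50 was derived from concentration-response curves.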
Assay [5] deals with HACAT. Kind of assay: qHTS assay to identify novel small-molecules to repurpose for Merkel cell carcinoma treatment (AID 1296009). Note: nearly all actives have a fitted effect of over 60% in size. Conditions: MCC and control cell lines, CellTiter-Glo viability, 72 h; at 44.8 µM (top of the series) unless noted. The method, boiled down:
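Cell viability, measured as CellTiter-Glo luminescence, was normalized between DMSO and no-cell wells. The cells had been exposed to 8- or 11-point compound dilutions for 72 hr at 37 degree celsius.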

Assay [6] has as its system Zika virus NS2B-NS3 protease (unlinked complex). As to the kind of experiment: Primary screen GU Rhodamine qHTS for Zika virus inhibitors: Unlinked NS2B-NS3 protease assay (AID 1347159). Note: % is set by controls: 0 for no effect and ±100 for the full control effect; nearly all actives have a fitted effect of over 60% in size. The method, boiled down: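 Buffer 10 mM Tris-HCl pH 8.0, 0.01% Tween 20. Unlinked protease 25 nM; compound preincubation 15 min, RT, protected from light. Substrate Rhod110, 1.5 microM; ~15% conversion in 15 min.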

The nature of assay [7]: qHTS drug screen for cell cycle checkpoint inhibitors in PARPi-resistant BRCA-mutant ovarian cancer cell lines. (AID 1963452; calls by dose curve). Conditions: PEO1/OlaR viability, CellTiter-Glo luminescence, 96 h, stronger effect = lower value. The method, boiled down: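 PEO1, PEO4 and PEO1/OlaR ovarian cancer cells, 600 per well, exposed 96 h at 37C to a dilution series. Viability read by CellTiter-Glo luminescence, normalized to DMSO and empty wells; activity summarized as Z-AUC.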

Assay [8] can be described thus: Confirmatory screen GU Rhodamine qHTS for Zika virus inhibitors qHTS (AID 1347157). Note: potency is the fitted concentration of half-maximal effect; nearly all actives have a fitted effect of over 70% in size. The method, boiled down:
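A qHTS format was used, with compound concentrations ranging up to 114 microM. Each compound was preincubated with 25 nM NS2B-NS3 protease, and the substrate was then added at 1.5 microM. Curves were fitted with a 4-parameter Hill model.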

The nature of assay [9]: qHTS to identify inhibitors of the type 1 interferon - major histocompatibility complex class I in skeletal muscle: primary screen against the NCATS Mechanism Interrogation Plate v5.0 (MIPE) Libary (AID 1347411).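 Note: plate controls were vehicle for no effect and reference inhibitor for full effect; nearly all actives have a fitted effect of over 65% in size.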 The method, boiled down:
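Seed engineered human myoblasts (HLA-B HiBit) in medium without dexamethasone containing 4 ng/ml IFN-beta; after 1 hr add compound titrations (top 46 uM final). Incubate 24 hrs at 37 C, lyse 10 min with HiBiT reagent, read luminescence.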

The mark [10] stands for this setting: measured here: PEO1 parental Z-AUC.

Sequence of Cytochrome P450 2D6 (Homo sapiens) (P10635 whole entry, looked up): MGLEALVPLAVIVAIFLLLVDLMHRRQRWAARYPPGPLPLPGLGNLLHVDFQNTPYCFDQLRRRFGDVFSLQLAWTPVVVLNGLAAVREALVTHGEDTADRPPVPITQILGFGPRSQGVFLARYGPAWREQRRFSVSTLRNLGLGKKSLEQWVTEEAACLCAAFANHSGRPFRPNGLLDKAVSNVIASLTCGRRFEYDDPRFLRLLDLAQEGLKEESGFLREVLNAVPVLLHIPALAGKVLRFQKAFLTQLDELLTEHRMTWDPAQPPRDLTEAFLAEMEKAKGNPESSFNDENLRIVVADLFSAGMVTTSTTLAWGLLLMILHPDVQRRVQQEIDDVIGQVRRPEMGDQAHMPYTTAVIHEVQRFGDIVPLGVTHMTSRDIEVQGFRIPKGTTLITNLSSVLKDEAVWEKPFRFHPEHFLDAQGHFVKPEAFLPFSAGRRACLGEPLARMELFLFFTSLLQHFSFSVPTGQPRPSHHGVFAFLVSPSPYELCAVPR
Sequence of Cytochrome P450 2C9 (Homo sapiens) (P11712 whole entry, looked up): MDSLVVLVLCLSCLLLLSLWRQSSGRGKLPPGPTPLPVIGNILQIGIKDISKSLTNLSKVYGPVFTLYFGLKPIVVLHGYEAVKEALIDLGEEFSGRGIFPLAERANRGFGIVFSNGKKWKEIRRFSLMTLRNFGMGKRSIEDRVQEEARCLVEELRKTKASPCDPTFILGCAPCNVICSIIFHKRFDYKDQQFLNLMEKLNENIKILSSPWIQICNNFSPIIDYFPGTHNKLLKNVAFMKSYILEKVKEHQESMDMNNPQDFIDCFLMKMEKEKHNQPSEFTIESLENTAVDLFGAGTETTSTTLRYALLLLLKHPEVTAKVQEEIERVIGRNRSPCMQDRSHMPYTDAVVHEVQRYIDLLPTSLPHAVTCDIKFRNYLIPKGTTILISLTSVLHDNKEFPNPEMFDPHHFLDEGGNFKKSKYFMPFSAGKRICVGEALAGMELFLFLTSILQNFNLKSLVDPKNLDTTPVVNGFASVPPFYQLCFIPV

For `COc1cccc(CNC(=O)Nc2nc(-c3ccncc3)cs2)c1`, the Potency in assay [1] is 0.601 µM (active); in [2], 0.239 µM (active). The figures for the max response with CRL-7250 and in the assay on HaCat [3] were -25.8% (inactive) and -7.04% (inactive), respectively. Further, the Potency result in the assay on PA-1 and in the assay on SKOV3 was “inactive” each time.
On to `CN(CCCNC(=O)c1ccc2nc3c(c(Cl)c2c1)CCCC3)Cc1ccccc1`, for which the Potency in assay [1] was 1.34 µM (active); in [2], 15.1 µM (active). Also, the max response in the assay on HaCat [3] is 1.7% (inactive). In addition, the Potency entry in the assay on PA-1 and in the assay with SKOV3 was “inactive” in each case.
Take `C=C1/C(=C/C=C2\CCC[C@]3(C)[C@@H]([C@H](C)/C=C/C(=O)C4CC4)CC[C@@H]23)C[C@@H](O)C[C@@H]1O`: the Potency entry (in assay [4]; in the assay on PA-1; with SKOV3) was “inactive” each time. Also, the outcome with HaCat [3] and in the assay with HACAT [5] was inactive.
In the case of `C=C1CC[C@@H]2[C@](C)(CO)[C@H](O)CC[C@@]2(C)[C@@H]1C/C=C1/C(=O)OC[C@@H]1O`, in [6], the Potency entry is “inactive”. Moreover, the result with HaCat [3] and in the assay with HACAT [5] was inactive.
`CNC(=O)c1cccc2cc(Oc3ccnc4cc(OCC5(N)CC5)c(OC)cc34)ccc12`: the Potency result in [6] and in assay [1] was “inactive” throughout. Also, in assay [2], the Potency was 7.56 µM (active). For the same compound, the Z-AUC in assay [7] was 0.323 (inactive); in assay [7] (setting [10]), 0.465; in assay [7] (measured here: PEO4 Z-AUC), 0.47. In addition, the call in the assay on HaCat [3] and in the assay on HACAT [5] was inactive.
As to `CC(C)[C@@H](C)/C=C/[C@@H](C)[C@H]1CC[C@H]2C3=CC=C4C[C@@H](O)CC[C@]4(C)C3=CC[C@]12C`, the call in the assay with HaCat [3] and in the assay with HACAT [5] was inactive. In the assay with PA-1, the Potency result was “inactive”.
With `CNc1ccc([N+](=O)[O-])cc1-n1cnc(-c2ccc(C(F)(F)F)cc2)c1`, the results for the Potency in assay [1] and in assay [2] were 0.756 µM (active) and 3.01 µM (active), respectively. The max response with HaCat [3] is -13.4% (inactive). Also, the Potency entry with PA-1 and in the assay on SKOV3 was “inactive” each time.
With `CC1CCC2C(=CCC(O)C2(C)C)C1(C)Cc1c(O)cc(CO)c(C=O)c1O` (configuration not stated), the Potency in [8] was 24.3 µM (active). Further, the compound was classed as inactive in the assay on HaCat [3] and in the assay with HACAT [5]. Also, the Potency entry with PA-1 and in the assay with SKOV3 was “inactive” throughout.
As for `Cc1ccc(CCCO)c(NCc2ccc3nc(NCCCN4CCOCC4)n(Cc4nc(C)ccc4O)c3c2)c1`, the Potency result in assay [6] was “inactive”. Moreover, the Potency with CRL-7250 was 23.1 µM (active). For the same compound, the max response in the assay on HaCat [3] is -12.2% (inactive).
As for `COc1cc(O)ccc1OCCNCC(O)COc1cccc2[nH]c3ccccc3c12` (configuration not stated), the Potency entry (in [6]; in the assay on PA-1) was “inactive” each time. Further, the compound was called inactive with HaCat [3] and in the assay with HACAT [5].
In the case of `COc1cc([C@@H](CC(=O)O)c2ccc(C)c(CN3C[C@@H](C)Oc4ccccc4S3(=O)=O)c2)cc2nnn(C)c12`, the Potency result in assay [9] is “inactive”. For the same compound, the Z-AUC in [7] is 1.24 (inactive); in [7] (setting [10]), 0.171; in assay [7] (measured here: PEO4 Z-AUC) it was -0.282. In addition, in the assay on HaCat [3], the max response is -8.19% (inactive).
